Only some compounds are listed: those with a hit (about 7.7% of all), similar ones and a draw of the others.
Sm TGR block: blocks Schistosoma mansoni thioredoxin glutathione reductase | purified TGR, DTNB reduction, TNB absorbance 405 nm | AID 485364 | 360,000 compounds, 3% hits | Potency, µM (highest dose often 114 µM), without a hit: at the top dose activity change, negative = inhibition, usual class: inhibitors; note: potency is the fitted concentration of half-maximal effect; nearly all actives have a fitted effect of over 60% in size
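First, TGR (20 nM dispensed) and NADPH were mixed with compound. Second, a 15 min room-temperature incubation followed. Third, further NADPH and then DTNB were added to start the reaction. Finally, TNB absorbance was monitored kinetically.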
FBPA Giardia inh: blocks Giardia fructose-bisphosphate aldolase activity | A8B2U2 | purified Giardia FBPA | Potency, µM (highest dose often 59.6 µM), for inactives: at the highest dose activity, negative = inhibition, most hits filed as inhibitors | 290,000 compounds, 0.71% hits | AID 2451; note: potency is the fitted concentration of half-maximal effect; nearly all actives have a fitted effect of over 55% in size
Target sequence (A8B2U2 whole entry, looked up): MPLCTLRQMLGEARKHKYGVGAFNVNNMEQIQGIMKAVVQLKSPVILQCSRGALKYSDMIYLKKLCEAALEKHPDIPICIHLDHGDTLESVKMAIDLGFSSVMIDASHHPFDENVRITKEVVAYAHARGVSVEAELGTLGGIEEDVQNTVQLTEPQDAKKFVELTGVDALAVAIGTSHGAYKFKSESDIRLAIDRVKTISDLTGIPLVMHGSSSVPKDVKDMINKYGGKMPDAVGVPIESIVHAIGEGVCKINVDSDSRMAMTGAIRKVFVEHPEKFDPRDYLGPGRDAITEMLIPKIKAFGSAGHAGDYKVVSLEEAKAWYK
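40 nM FBPA preincubated 10 min at RT with compound (up to 57.5 uM final), then substrate plus GAPDH/TPI/NAD/arsenate coupling and diaphorase/resazurin added. Fluorescence read after 20 min at RT, 525/598 nm.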
HCMV inh: inhibitors of human cytomegalovirus; 410,000 compounds, 4.5% hits; activity change, negative = inhibition, % at 57.5 µM; HFF cells, HCMV-luciferase reporter, 72 h; hits give low values; in the data active = activity change below about -60%; inconclusive = no clear call, values can overlap the other calls; inactive = above about -39%
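Compounds were evaluated in HFFs infected with an HCMV luciferase reporter virus (MOI 1 PFU/cell). Luciferase in lysates collected 72 h post infection served as the replication measure.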
RE007 growth inh: less growth of the S. pombe RE007 Vpr strain. AID 651644. 360,000 compounds, 0.21% hits. Potency, µM (series often up to 92.2 µM), for the others: at the highest dose activity change, negative = less growth, hits mostly inhibitors. S. pombe RE007 Vpr strain, BacTiter-Glo ATP luminescence, 24 h; active = well fitted falling curve with a large enough effect; inconclusive = small, poorly fitted or top-dose-only effect; inactive = no such curve, though single readings can be large or run the other way; note: potency is the fitted concentration of half-maximal effect; nearly all actives have a fitted effect of over 50% in size
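Fission yeast RE007 carrying one integrated HIV-1 vpr copy, seeded at OD 0.01 in PMG+AL medium with 23 nL pinned compound. Grown 24 h at 30 degrees; viability read by BacTiter-Glo luminescence after 5 min.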
FMDV inh: blocks foot and mouth disease virus; 410,000 compounds, 1.2% hits; Potency, µM (series often up to 57.9 µM), without a hit: at the highest dose activity change, negative = inhibition, hits mostly inhibitors; FMDV antiviral cell-based qHTS; calls by dose curve; tested in HEK293T cells; note: read-out not given here; potency is the fitted concentration of half-maximal effect; nearly all actives have a fitted effect of over 45% in size
TbPYK inhibitor: blocks Trypanosoma brucei pyruvate kinase | Q57TT1 | TbPYK enzyme, Kinase-Glo Plus ATP luminescence, 45 min | Potency, µM (series often up to 76.8 µM), without a hit: top-dose activity, negative = inhibition, usual class: inhibitors | 410,000 compounds, 0.12% hits | AID 624173; note: potency is the fitted concentration of half-maximal effect; nearly all actives have a fitted effect of over 50% in size
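TbPYK + substrate in 50 mM TEA pH 7.2, 100 mM KCl, 10 mM MgCl2, 0.05% BSA, 0.01% Tween-20; cpd pinned; ADP 130 uM final; 45 min RT; Kinase-Glo Plus 10 min; luminescence endpoint.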
The depositor's hits bear a star; ? = inconclusive; . = not tested or not shown; [ ] = another dose, or the depositor's remark. Unless noted, calls come from the whole dose curve; as a rule, active = well fitted curve in the direction sought with a large enough effect; inconclusive = small, poorly fitted or top-dose-only effect, or another doubt; inactive = no such curve, though single readings can be large; an effect the other way counts as inactive or inconclusive. % is set by controls: 0 for no effect and ±100 for the full control effect.

SMILES | Sm TGR block | FBPA Giardia inh | HCMV inh | RE007 growth inh | FMDV inh | TbPYK inhibitor
CCc1ccccc1-n1c(-c2ccncc2)n[nH]c1=S | -7% | 7% | 59 | 18% | -17% | 25µM*
Cn1nc(C(F)(F)F)c(-c2ccc(Br)cc2)c1NC(=O)Nc1ccc(F)cc1F | 10% | -1% | -92* | 2% | -25% | -3%
CCc1ccc(S(=O)(=O)NCc2nc(N3CCCC3)c3cccc(C)c3n2)cc1 | . | . | . | . | 9% | .
COc1ccccc1N1CCN(S(=O)(=O)CCNC(=O)C23CC4CC(CC(C4)C2)C3)CC1 | 1% | 4% | -13 | 3% | 14µM* | 3%
CC(Nc1ncnc2ccccc12)c1ccccc1 (stereo not given) | -4% | 1% | -82* | 0% | ? | -1%
Cc1ccc(C(=O)Sc2cccccc2=O)cc1 | ? | 17% | -99* | ? | 0% | 1%
O=C(NCc1ccco1)Nc1c(Cl)cc(Cl)cc1Cl | . | . | -13 | . | . | .
CCOc1ccc(C(=O)CCC(=O)N(CC)CC(=O)NCc2cccs2)cc1 | -15% | . | -23 | -9% | 37% | 2%
COC(=O)/C=C1/S/C(=N/NC(=O)c2ccc(Cl)cc2Cl)NC1=O | 18µM* | ? | -34 | 8% | 1% | 0%
S=c1[nH]nc(-c2ccccc2Cl)n1Cc1ccccc1 | 4% | -2% | -5 | 4% | 4% | 6.3µM*
COc1ccc(-c2noc(Cn3c(=O)c4ccccc4n(CC(=O)Nc4cccc(OC)c4)c3=O)n2)cc1 | 5% | . | -13 | . | 0% | -4%
COc1ccc(N(CC(=O)N/N=C/c2ccc(F)cc2)S(=O)(=O)c2ccccc2)cc1 | -4% | -2% | -69* | -2% | -2% | 4%
Cc1ccc(NC(=O)CSc2nc3c(oc4ccccc43)c(=O)n2Cc2ccco2)cc1 | -1% | . | -1 | . | 22% | -7%
C=CCn1c(O)c(C=Nc2c(C)n(C)n(-c3ccccc3)c2=O)c(=O)[nH]c1=O | -10% | 2% | 34 | -1% | -14% | -3%
O=C(CCn1c(=O)[nH]c2ccccc21)NCC1Cc2cc(Cl)cc(-c3ccncc3)c2O1 (stereo not given) | . | . | . | . | -9% | .
CC(C)(C)C(=O)Nc1cccc(-c2nc3ccccc3c(=O)o2)c1 | -31% | . | 11 | -1% | . | 0%
COc1cc2c(-c3cccc(Cl)c3)nc3c(c(C)nn3-c3ccccc3)c2cc1OC | 20% | . | 16 | . | -23% | 3%
Cc1ccc(CN2CCOc3ccc(CN4CCN(CCO)CC4)cc3C2)s1 | . | . | . | . | -5% | .
Cc1cc2nc(C)n(CCCNC(=O)Nc3cccc4ccccc34)c2cc1C | 0% | 6% | -80* | 18% | -23% | -5%
O=C(NC(=S)Nc1ccc(Oc2ccc(Cl)cc2)cc1)c1ccccc1 | -17% | -2% | -87* | 6% | -21% | 7%
Cc1ccc2occ(/C=N/NC(=O)c3ccncc3)c(=O)c2c1 | -16% | 8% | -31 | -5% | 1% | 0%
CCc1ccc(NC(=O)c2ccc3c(O)c(S(=O)(=O)c4ccc(Cl)cc4)c(=O)[nH]c3c2)cc1 | -1% | . | 6 | . | -6% | -1%
Cc1ccc2c(c1)cc(C(=O)Nc1ccc(F)cc1F)n2C | 6% | . | 20 | . | -18% | 1%
COc1ccc(CNC(=O)c2ccc3c(c2)N(Cc2c(F)cccc2Cl)C(=O)CS3)cc1 | 1% | . | -31 | . | -25% | 5%
Cc1ccc(NC(=O)c2ccc(CSc3nnnn3C)cc2)cc1 | 3% | 0% | 41 | 4% | -3% | 0%
SMILES | Sm TGR block | FBPA Giardia inh | HCMV inh | RE007 growth inh | FMDV inh | TbPYK inhibitor
Cc1ccc(S(=O)(=O)Nc2ccc3nc(C)sc3c2)c(C)c1 | -8% | . | -33 | 1% | 24% | 4%
CCN(Cc1ccccc1)C(=O)CN1C(=O)COc2ccc(S(=O)(=O)N3CCCCCC3)cc21 | -9% | 0% | -77* | -4% | -11% | -1%
COc1cccc(CNC(=O)CSc2ccc(-c3ccco3)nn2)c1 | 8.9µM* | -4% | -16 | 5% | -6% | -3%
O=C(NCSc1ccnc(SCNC(=O)c2ccccc2)n1)c1ccccc1 | ? | 5% | 19 | 1% | -6% | -6%
CCO[C@@H]1OC(C(=O)Nc2ccccc2)=C[C@H](c2ccccc2)[C@H]1CCCO | -1% | -17% | -61* | 6% | -16% | 4%
CCS(=O)(=O)c1ncc(Cl)c(C(=O)Nc2c(C(=O)c3ccc(C)cc3)oc3ccccc23)n1 | 0% | . | 4 | . | -29% | -6%
O=C1CC(=O)Nc2cc(S(=O)(=O)N3CCN(c4ccc([N+](=O)[O-])cc4)CC3)ccc2N1 | 11µM* | 16% | -1 | -8% | -17% | 9%
CS(=O)(=O)N(CC(=O)NCCSCc1ccccc1)c1ccccc1F | -25% | -1% | 16 | -10% | -14% | -5%
COc1ccccc1C(=O)Nc1nnc(-c2ccc3c(c2)CCCC3)o1 | 10% | 26% | -76* | 11% | 55% | 5%
CN1CC[C@@]2(C)c3cc(O)ccc3N(C)[C@@H]12 | . | 4.5µM* | -32 | -8%[18.4 µM] | -20% | -21%
Cc1cccc(Nc2nnc(SCC(=O)NC(=O)Nc3ccc4c(c3)OCCO4)s2)c1 | -13% | 6% | -96* | 8% | -4% | -6%
COc1ccc(CCn2cnn3c(=O)c4ccccc4nc3c2=O)cc1OC | . | . | -3 | . | . | .
O=C(Nc1ccccc1F)c1nc(S(=O)(=O)Cc2ccccc2F)ncc1Cl | 2.8µM* | . | -109* | . | ? | 8%
CCOC(=O)/C=C/C(=O)Nc1ccc(S(=O)(=O)Nc2cc(C)on2)cc1 | 11µM* | . | 32 | -10% | 10% | 1%
COc1ccc(NC(=O)c2nc(SCc3ccc(F)cc3)ncc2Cl)cc1 | 6% | . | -36 | . | -10% | 1%
O=C1CC(c2ccccc2Cl)CC(O)=C1C=Nc1ccccc1 (stereo not given) | -5% | 8% | -73* | ? | 10% | -4%
C=C1C[C@]23CC[C@H]4C(CO)(CO)C[C@@H](O)C[C@@]4(C)[C@@H]2CC[C@H]1C3 | . | 4% | . | . | 0% | .
Cc1ccc2nc(NC(=O)C3CCN(S(=O)(=O)c4cccnc4)CC3)sc2c1 | 5% | -16% | -35 | -2% | ? | -1%
COc1ccc(-c2[nH]ncc2[C@@H]2C[C@H]3CN(Cc4ccccc4C)C(=O)[C@]34CCCN24)cc1 | -1%[57.1 µM] | -2% | -71* | -6% | 14% | -1%
CCN(c1cc(C)cc(C)c1)S(=O)(=O)c1nnc(NC(=O)C(C)(C)C)s1 | 5% | -3% | -67* | 8% | -29% | -4%
CCn1nnnc1NC(=O)c1cccc(OC)c1 | 5% | 0% | 146 | 3% | 48% | 1%
Cc1ccc(CNC(=O)C(C(C)C)N2Cc3ccccc3C2=O)cc1 (stereo not given) | 1% | . | -38 | . | -21% | 0%
Cc1ccc(-n2c(-c3ccncc3)n[nH]c2=S)c(C)c1 | 23% | -28% | -34 | 1% | -13% | 7.1µM*

Source: PubChem BioAssay
